In the library only some 3.5% were active in any assay of this set; here they are far more common.
GPR151 ag: activators of human GPR151; PathHunter beta-arrestin GPR151 cells, luminescence; 650,000 compounds, 1% hits; activation, % at 11.2 µM; Q8TDV0; in the data active means activation above about 4.9%
TEAD-YAP block: TEAD-YAP interaction inhibition; inhibition, % at 9.12 µM; AID 1259422; HEK-TIYL cells, TEAD-Gal4/YAP UAS-luciferase luminescence; 640,000 compounds, 1.4% hits; in the data active means inhibition above about 32%
MITF primary: human MITF inhibition, primary screen | O75030 | AlphaScreen MITF homodimerization, bead proximity signal | inhibition, % at 2.6 µM | 650,000 compounds, 0.91% hits | AID 1259374; in the data active means inhibition above about 50%
FBW7 act: human FBW7 E3 ligase activation, primary screen. Q969H0. AlphaScreen FBW7–phospho-cyclin E peptide binding, activator screen. normalized activity (activation), % at 26.1 µM. 650,000 compounds, 0.13% hits; in the data active means normalized activity above about 1.9%;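 further: purified mutant Fbw7 with reduced substrate affinity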
GPR151 confirm: confirmation of human GPR151 activators. shares compounds with GPR151 ag. activation, % at 11.2 µM. GPR151 PathHunter beta-arrestin cells, luminescence, 90 min; % of EA-reagent control over plate median. 6,700 tested, under 10 active. AID 1508609;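 active means mean percent activation across replicates above the confirmation screen cutoff of 4.91%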
GPR119 counter: GPR119 activation, counter-screen for GPR151 activators; 6,700 compounds, 0.3% hits; shares compounds with GPR151 ag; activation, % at 11.2 µM; GPR119 PathHunter beta-arrestin cells, luminescence, 90 min; 0 = compound-well median, 100 = enzyme-acceptor control;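 active means mean percent activation in the counterscreen above 29.09%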;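 further: counterscreen on off-target GPR119 to flag nonselective hits from the GPR151 activator screen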
Target sequence (Q8TDV5 whole entry, looked up): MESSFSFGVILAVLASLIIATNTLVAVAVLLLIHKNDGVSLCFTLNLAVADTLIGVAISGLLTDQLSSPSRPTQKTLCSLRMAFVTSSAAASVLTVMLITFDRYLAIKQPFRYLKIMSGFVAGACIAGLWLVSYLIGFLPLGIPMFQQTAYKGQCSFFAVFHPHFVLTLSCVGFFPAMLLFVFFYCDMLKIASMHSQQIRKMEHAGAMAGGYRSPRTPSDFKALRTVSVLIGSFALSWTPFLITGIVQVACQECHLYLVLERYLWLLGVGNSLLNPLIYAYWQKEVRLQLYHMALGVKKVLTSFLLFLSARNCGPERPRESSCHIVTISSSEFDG
Large screens that a line does not name were inactive (follow-up assays come after a bar, where shown).

Cc1cc(OCC(=O)NCc2cccnc2)ccc1[N+](=O)[O-]	GPR151 ag 5.2 | GPR151 confirm inactive | GPR119 counter inactive
CC(=O)/C=C/c1ccc(OC(F)F)cc1	GPR151 ag 6.0 | GPR151 confirm inactive | GPR119 counter inactive
c1coc(-c2nnc3c4ccccc4c4ccccc4n23)c1	none
COc1ccc(CCNC(=O)NC2CC(=O)N(c3ccccc3)C2)cc1 (stereo not given)	GPR151 ag 6.1 | GPR151 confirm inactive | GPR119 counter inactive
Cn1c(SCC(=O)Nc2ccc(Br)cc2)nnc1-c1ccc(N)cc1	GPR151 ag 5.3 | GPR151 confirm inactive | GPR119 counter inactive
O=[N+]([O-])c1ccc(Cl)cc1NCCOCC(F)(F)F	GPR151 ag 5.2 | GPR151 confirm inactive | GPR119 counter inactive
NC(=O)c1ccccc1NC(=O)CCN1C(=O)c2cccc([N+](=O)[O-])c2C1=O	GPR151 ag 5.4 | GPR151 confirm inactive | GPR119 counter inactive
C[C@H](O)[C@H]1NC(=O)[C@H]2CN(C(=O)c3ccc4ccccc4c3)CCN2C1=O	GPR151 ag 6.2 | GPR151 confirm inactive | GPR119 counter inactive
CCCCCC(=O)Nc1ccc(S(=O)(=O)Nc2nccc(C)n2)cc1	GPR151 ag 5.5 | GPR151 confirm inactive | GPR119 counter inactive
COc1ccc(NC(=O)C2CC3CCCN3C23C(=O)N(C)c2ccccc23)cc1OC (stereo not given)	GPR151 ag 5.2 | GPR151 confirm inactive | GPR119 counter inactive
COc1cc(Nc2nc(Nc3ccccc3)c3ncn(-c4ccccc4)c3n2)cc(OC)c1OC	none
N=C1C(c2nc3ccccc3s2)=C(O)CN1/N=C/C=O	none
COc1ccc(/C=C2/NC(=O)N(c3cccc(Cl)c3)C2=O)c(OC)c1	GPR151 ag 5.7 | GPR151 confirm inactive | GPR119 counter inactive
Nc1nc2ncc(CNc3ccc(C(=O)N[C@@H](CCC(=O)O)C(=O)O)cc3)nc2c(=O)[nH]1	GPR151 ag 5.6 (no result: TEAD-YAP block) | GPR151 confirm inactive | GPR119 counter inactive
O=C1NC(=Nc2ccc(F)cc2)S/C1=C\c1ccco1	none
O=C(CSc1nc2cc(C(=O)NCC3CCCO3)ccc2c(=O)n1CC1CCCO1)NC1CCCCC1 (stereo not given)	none
C=CCNC(=O)c1cc(I)ccc1NC(=O)c1cccnc1	GPR151 ag 5.7 | GPR151 confirm inactive | GPR119 counter inactive
O=C(Nc1ccc(-c2cn3c4c(nnc3n2)CCCC4)cc1)c1cccnc1	none
Cc1ccn(CCC(=O)N2CCC(c3ccnc(-c4ccccc4)n3)CC2)n1	none
Cc1ccccc1OCC(=O)N(C(C)C)C(C)C	GPR151 ag 8.9 | GPR151 confirm inactive | GPR119 counter inactive
CC(C)(C)n1nc2c(c1NC(=O)c1cc(Cl)ccc1Cl)CSC2	none
COCCCNc1nc2c(S(=O)(=O)c3ccccc3)nnn2c2ccsc12	GPR151 ag 6.5 | GPR151 confirm inactive | GPR119 counter inactive
O=C(Nc1ccccc1)c1cc(S(=O)(=O)N2CCOCC2)ccc1N1CCCCC1	none
COc1ccc(/C(N)=N/OC(=O)c2ccc(OC(C)=O)cc2)cc1OC	none
Cc1ccnc(SCc2nc3ccccn3c2Br)n1	GPR151 ag 14.8 | GPR151 confirm inactive | GPR119 counter inactive
FC(F)(F)c1ccc(Cn2cnc3c(NCc4cccc(C(F)(F)F)c4)nc(Nc4nccc5ccccc45)nc32)cc1	GPR151 ag 5.6 | GPR151 confirm inactive | GPR119 counter inactive
Cc1ccc(C(NC(=O)c2ccccc2)c2ccc3cccnc3c2O)cc1 (stereo not given)	none
Cc1nc(CCNC(=O)CC2C(=O)NCCN2CC(c2ccccc2)c2ccccc2)n[nH]1 (stereo not given)	none
Cc1ccccc1C(=O)Nc1ccc(-c2ccc([N+](=O)[O-])cc2)cc1	none
COc1ccc(CCNc2ccnc(N3CCOCC3)n2)cc1	none
Cn1ccnc1N1CCN(C(=O)c2cccc(F)c2)CC1	GPR151 ag 5.1 | GPR151 confirm inactive | GPR119 counter inactive
O=C(N[C@@H]1CCN(C(=O)c2cnccc2Nc2ccc(Cl)c(F)c2)C1)[C@H](O)c1cccc(Cl)c1	none
Cn1cccc1-c1nc2ccc(N)cc2[nH]1	GPR151 ag 6.3 | GPR151 confirm inactive | GPR119 counter inactive

Assay outcomes as filed in PubChem BioAssay.
